High-throughput results (PubChem)
E-sel TNF inh: blocks E-selectin expression induced by TNF alpha. HUVEC TNFa-induced E-selectin immunofluorescence, high content. inhibition, % at 2 µM. AID 1246. 120,000 tested, 0.71% active;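 active = inhibition above the batch mean plus 3 SD, and confirmed as a hit on visual image review, cut at about 43% in these data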
CYP2C9 inhib: inhibitors of human CYP2C9; P11712; CYP2C9 Supersomes, luciferin-H conversion, luminescence; inhibition, % at 5 µM; 96,000 tested, 20% active;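 active = blocking of liver enzyme CYP2C9 beyond about 50% at 5 µM, limit read from the data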
Target sequence (P11712 whole entry, looked up): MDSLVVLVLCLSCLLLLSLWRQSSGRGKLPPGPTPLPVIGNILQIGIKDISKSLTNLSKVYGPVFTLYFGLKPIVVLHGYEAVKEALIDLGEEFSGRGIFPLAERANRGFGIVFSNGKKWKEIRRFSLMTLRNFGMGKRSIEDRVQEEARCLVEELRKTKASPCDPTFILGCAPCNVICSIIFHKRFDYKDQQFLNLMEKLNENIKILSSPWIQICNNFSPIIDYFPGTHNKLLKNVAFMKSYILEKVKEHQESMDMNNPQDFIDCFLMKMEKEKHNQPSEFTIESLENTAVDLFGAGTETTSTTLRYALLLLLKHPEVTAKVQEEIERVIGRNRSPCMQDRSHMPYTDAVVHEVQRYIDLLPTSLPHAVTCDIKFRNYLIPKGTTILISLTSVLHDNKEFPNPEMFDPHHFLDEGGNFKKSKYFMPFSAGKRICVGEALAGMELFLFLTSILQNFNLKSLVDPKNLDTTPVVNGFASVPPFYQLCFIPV
CYP2C19 inh: human CYP2C19 inhibition | P33261 | CYP2C19 Supersomes, luciferin-H EGE luminescence, 30 min | inhibition, % at 5 µM | 96,000 tested, 21% active;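 active = CYP2C19 inhibition above a set limit at 5 µM in the primary screen, cut at about 50% in these data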
CYP2C9 act: activators of human CYP2C9; P11712; recombinant CYP2C9, luciferin-H conversion, luminescence; stronger effect = higher value; factor 1 = untreated enzyme, 0 = blocked; activation factor at 5 µM; 96,000 tested, 1.4% active; AID 1024;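 active = activation factor of 2 or more for CYP2C9 at a 5 µM dose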
CYP2C19 act: activators of human cytochrome P450 2C19; recombinant CYP2C19, luciferin-H EGE luminescence; stronger effect = higher value; 0 = fully inhibited enzyme, 1 = untreated enzyme; activation factor at 5 µM; 96,000 tested, under 10 active; AID 1025;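 active = activation factor of at least 2 at 5 µM in the primary screen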
F-actin modifier: alters cytoskeleton assembly in HUVEC cells; HUVEC TNFa F-actin phalloidin imaging, high content; inhibition, % at 2 µM; 91,000 tested, 0.18% active; AID 836;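 active = inhibition above the batch mean plus 3 SD and confirmed as a hit by visual image inspection, cut at about 30% in these data, passing the limit was not always enough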
A number is an active result; n = inactive; x = not tested or not shown. The list is not random: actives were taken first. Their share in the collection is about 22%.

SMILES	E-sel TNF inh	CYP2C9 inhib	CYP2C19 inh	CYP2C9 act	CYP2C19 act	F-actin modifier
CCC(=O)N1CCN(c2ccccc2NC(=O)c2ccc(OC)c(Cl)c2)CC1	n	82	74	n	n	x
CCOC(=O)C1CCCN(C(=O)CSc2nccn2C)C1 (stereo not given)	n	n	55.3	n	n	n
CS(=O)(=O)N(CC(=O)N/N=C/c1cc2c(cc1Br)OCO2)c1ccccc1Br	n	n	n	n	n	n
O=C(Nc1ccc(F)cc1)C1CCN(c2nnnn2-c2ccccc2)CC1	n	n	n	n	n	n
COc1ccc(C2CC(c3cccs3)=NN2c2nc(-c3ccccc3)cs2)cc1OC (stereo not given)	n	74.3	85.6	n	n	n
O=C(Nc1ccccc1C(=O)NCc1ccccc1)c1ccccc1	n	54.1	n	n	n	n
Cc1cccc(CSc2nnc(-c3cccs3)n2Cc2ccco2)c1	n	53	69	n	n	n
CCOC(=O)c1nc2nc(C)c(Cl)c(=O)n2[nH]1	x	n	n	n	n	n
O=C(NCc1cccnc1)NC(C(F)(F)F)C(F)(F)F	x	n	66.4	n	n	n
CCOC(=O)CC1=C(C(=O)OCC)C(c2cc(OC)c(OC)cc2OC)C(C#N)=C(N)O1 (stereo not given)	n	n	n	n	n	n
C/C(=N\Nc1ccc([N+](=O)[O-])cc1[N+](=O)[O-])C(C)(C)C(C(=O)O)C(=O)O	n	x	x	x	x	x
O=c1oc2ccccc2cc1NCc1ccccc1O	x	n	58.7	n	n	n
CCOc1ccccc1N(C(=O)c1snc(C(N)=O)c1N)C(C(=O)NC1CCCC1)c1ccco1 (stereo not given)	n	n	n	n	n	n
Cc1cc(C)n(S(=O)(=O)c2ccc(C)c(C)c2C)n1	n	n	n	3.7	n	n
CN(C)C(=O)c1snnc1-c1ccccc1	n	n	n	n	n	n
O=C(Oc1ccc(N2C(=O)CCC2=O)cc1)c1ccccc1	n	x	x	x	x	n
CCOC(=O)c1c(NC(C)=O)sc2c(OC(C)=O)cccc12	x	n	n	n	n	n
CC(=O)c1cccc(NC(=O)CN(c2ccccc2F)S(C)(=O)=O)c1	n	n	54	n	n	n
CC(C)(C)OC(=O)N[C@@H](Cc1ccccc1)C(=O)N1CCC(C(=O)O)CC1	n	n	n	n	n	n
COC(=O)c1cc2occc2n1CC(=O)N(C)C1CCCCC1	n	n	n	n	n	n
CCOC(=O)C1=C(C)NC2=C(C(=O)C(C(=O)OCC)C(c3ccc(OC)cc3)C2)C1c1ccccn1 (stereo not given)	n	n	n	n	n	n
COC(=O)c1[nH]c2cc(OC)ccc2c1NC(=O)CN1CCOCC1	n	x	x	x	x	n
COc1ccc(OC)c(S(=O)(=O)N2CCN(c3ccccn3)CC2)c1	n	76.8	82.7	n	n	n
O=C(CCNC(=O)c1ccccc1Cl)Nc1nc2ccccc2s1	n	x	x	x	x	x
CCOc1ccc(CCNC(=O)C(C)n2nc(C)n3c(cc4occc43)c2=O)cc1OCC (stereo not given)	x	62.2	n	n	n	x
SMILES	E-sel TNF inh	CYP2C9 inhib	CYP2C19 inh	CYP2C9 act	CYP2C19 act	F-actin modifier
COc1ccc(CCNC(=O)c2ccc(Cl)c(S(=O)(=O)N(C)c3ccccc3)c2)cc1	n	x	x	x	x	x
CCOc1ccc(C(=O)/C=C/c2ccc(SC)cc2)cc1	n	n	62	n	n	n
C=CCn1c(SCC(=O)Nc2cc(C)nn2-c2ccccc2)nnc1C1CCCCC1	n	n	66	n	n	x
N#Cc1nc(-c2cccs2)oc1NCC1CCCO1 (stereo not given)	n	n	55	n	n	n
CC(C)(C)C1=Nn2c(nnc2-c2ccccc2F)SC1	n	n	78	n	n	n
O=C(c1cnn2ccccc12)N(Cc1ccco1)C1CCCC1	n	n	60	n	n	n
CCOCCOCN(C#N)c1nc(OC)nc(N(C)C)n1	n	n	64	n	n	x
COc1cccc2c(=O)n(CC(=O)N3CCCc4ccccc43)ccc12	x	n	87	n	n	n
COc1ccc(CCNC2CC(=O)N(C)C2=O)cc1OC (stereo not given)	x	n	n	n	n	n
O=C1CCCC2(O)C1C(c1cccc(Br)c1)NC(=O)N2Cc1ccccc1 (stereo not given)	n	x	x	x	x	x
COC(=O)Cc1c(O)ccn(Cc2cccc3ccccc23)c1=O	n	n	63.6	n	n	n
Cc1cc(C)n(-c2ccc(C(=O)OCC(=O)c3ccc(Br)s3)cc2)n1	n	90.0	76.6	n	n	n
COc1cc(-c2nnc(SC/C=C/c3ccccc3)n2N)cc(OC)c1OC	n	n	n	n	n	n
O=S(=O)(c1ccccc1)c1nc(-c2cccs2)oc1NCC1CCCO1 (stereo not given)	n	n	n	n	n	n
CSc1ccc(-c2nnn(Cc3ccccn3)n2)cc1	n	n	67	n	n	n
Nc1ccccc1C#Cc1ccccc1	n	n	53	n	n	n
O=C(CSc1nnc(CNc2ccc(F)cc2)n1Cc1ccccc1)NCc1ccco1	x	53	54	n	n	n
COc1ccc(N2CCN(c3oc(-c4ccc(OC)c(OC)c4)nc3C#N)CC2)cc1	x	n	n	n	n	n
CC12CCC(C(=O)NCc3ccc4c(c3)OCO4)(C(=O)C1=O)C2(C)C (stereo not given)	n	n	56	n	n	n
COc1ccc(Cn2nnnc2C(c2ccc(F)cc2)N2CCN(C3CCCC3)CC2)cc1 (stereo not given)	x	n	88.2	n	n	n
CC(=O)n1nc(-c2cccc(C)c2)nc1SCC(=O)Nc1ccccc1	n	61	55	n	n	n
Cc1nnc(SCCC(=O)Nc2ccc(F)cc2)s1	n	n	n	n	n	x
O=C(CCCC(=O)N(CC(=O)NC1CCCC1)Cc1ccccc1)Nc1ccccn1	n	50.3	n	n	n	n
CC(C)(Oc1ccc(Cl)cc1)C(=O)Nc1ccc2oc(-c3ccncc3)nc2c1	n	n	n	n	n	n
O=C(N=C1SCC(=O)N1c1ccccc1)c1ccco1	n	n	51	n	n	n
SMILES	E-sel TNF inh	CYP2C9 inhib	CYP2C19 inh	CYP2C9 act	CYP2C19 act	F-actin modifier
COc1ccc(C2CC(c3ccc(Br)cc3)Nc3nc(N)nn32)cc1 (stereo not given)	x	51.4	n	n	n	n
CCOC(=O)C1CCN(Cc2cnc(Oc3ccc(N)cc3)s2)CC1	n	62.5	n	n	n	n
CCNC(=S)Nc1ccc(N(c2ccccc2)C(C)C)cc1	n	n	n	n	n	n
CCC(C)Cn1c(S(=O)(=O)O)nc2ccccc21 (stereo not given)	n	x	x	x	x	n
CC(SCc1ccccc1)C(=O)N/N=C/c1ccc2c(c1)OCO2 (stereo not given)	x	92	80	n	n	n
CN(C)c1ccc(C(c2nnnn2CCOC(=O)Nc2ccc(Cl)cc2)N2CCOCC2)cc1 (stereo not given)	n	87	93	n	n	n
COc1ccc(-c2nnc(-c3cc4ccccc4oc3=O)o2)cc1	n	x	x	x	x	x
